Experiment [1] is described as follows: optical density shifts of acrAB sulA E. coli – strain DRC41, OD650, 48 h, E. coli filamentation inducer project, primary screen (AID 1152).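 Also: E. coli MC1000 strain DRC41 lacking acrAB efflux pump and sulA.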 Particulars: higher = more signal, called active from +8 up or from −8 down.
Experiment [2] can be described thus: probe aLefty1 binding on compound microarray – biochemical, small-molecule microarray, 635/667 nm fluorescence, primary screen (AID 1153).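 Also: score merges spot fluorescence with signal-to-noise ratio from the scanned slide images.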 The following applies: higher = more signal.
Experiment [3] in a line: plasmodial surface anion channel blockers, osmotic lysis – cell-based, P. falciparum Indochina, OD700, 1 h, primary screen (AID 1154). Particulars: P. falciparum Indochina infected RBC osmotic lysis, higher = more signal, called active from +8 up or from −8 down.
Experiment [4] is described as follows: plasmodial surface anion channel blockers, osmotic lysis – cell-based, P. falciparum Indochina, OD700, 2 h, primary screen (AID 1155).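 Also: lysis reports solute entry through the parasite surface anion channel PSAC.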 Particulars: P. falciparum Indochina infected erythrocytes, higher = more signal, called active from +8 up or from −8 down.
The nature of experiment [5]: changes in parasitized red cell lysis, either direction – P. falciparum Indochina, OD700, 3 h, PSAC antagonist project, primary screen (AID 1156). The following applies: P. falciparum-infected erythrocytes, osmotic lysis, higher = more signal, called active from +8 up or from −8 down.
Experiment [6] is described as follows: plasmodial surface anion channel blockers, osmotic lysis – cell-based, P. falciparum Indochina, OD700, 18 h, primary screen (AID 1157). Particulars: P. falciparum Indochina infected erythrocytes, osmotic lysis OD700, 18 h; higher = more signal, called active from +8 up or from −8 down.
Experiment [7] is described as follows: S6 kinase pathway phospho-S6 level changes – cell-based, A549, cytoblot, luminescence, serum-stimulated, primary screen (AID 1158).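 Also: serum-stimulated A549 lung adenocarcinoma cells; signal is phosphorylated S6 detected by cytoblot immunostaining with HRP secondary.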 The following applies: 5 h, higher = more signal.
The target in experiment [8] is NADPH oxidase 2 (Homo sapiens) (UniProt P04839). Description: compounds shifting NOX2 Amplex Red fluorescence – cell-based, HEK293-NOX2, PMA-stimulated, NOX inhibitor project, primary screen (AID 1159). Also: test concentration not given here. Particulars: 45 min, higher = more signal, called active from +8 up or from −8 down.
The target of experiment [9] is NADPH oxidase 4 (Homo sapiens) (UniProt Q9NPH5). The experiment is described as follows: compounds shifting NOX4 Amplex Red fluorescence – cell-based, HEK293-NOX4, tetracycline-induced, NOX inhibitor project, primary screen (AID 1160). Particulars: HEK293-NOX4, Amplex Red H2O2 fluorescence, 45 min; higher = more signal, called active from +8 up or from −8 down.
Experiment [10] has as its target NADPH oxidase 5 (Homo sapiens) (UniProt Q96PH1). Description: compounds shifting NOX5 Amplex Red fluorescence – cell-based, HEK293-NOX5, NOX inhibitor project, primary screen (AID 1161). Particulars: HEK293-NOX5, ionomycin, 45 min, higher = more signal.
Experiment [11] is described as follows: compound effects on lung adenocarcinoma cell viability – A549, calcein-AM fluorescence, 48 h, basal, profiling panel (AID 1162). Also: test concentration not given here. Particulars: higher = more signal.
The nature of experiment [12]: compound effects on differentiated 3T3-L1 adipocyte viability – cell-based, 3T3-L1 adipocytes, calcein-AM fluorescence, 48 h, basal, profiling panel (AID 1163). Also: test concentration not given here. Particulars: 3T3-L1 adipocytes viability, higher = more signal.
The nature of experiment [13]: compound effects on hepatocellular carcinoma cell viability – HepG2, calcein-AM fluorescence, 48 h, basal, profiling panel (AID 1164). Also: test concentration not given here. Particulars: higher = more signal.
The nature of experiment [14]: compound effects on multiple myeloma cell viability – MM1S, calcein-AM fluorescence, 48 h, basal, profiling panel (AID 1165).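 Also: viability of MM1S multiple myeloma cells under basal unstimulated conditions; test concentration not given here.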 Particulars: higher = more signal.
Experiment [15] can be described thus: calcein-AM signal in unstimulated myeloma cells – cell-based, calcein-AM fluorescence, 48 h, PK04 Diversity Set, profiling panel (AID 1166).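 Also: cells grown under basal conditions without added stimulus; test concentration not given here.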 Particulars: RPMI8226 myeloma viability, higher = more signal.
The nature of experiment [16]: JC-1 mitochondrial signal, unstimulated HepG2 cells – cell-based, JC-1 fluorescence, 24 h, 100 nL compound, profiling panel (AID 1167). Also: test concentration not given here. Particulars: HepG2 mitochondrial potential, higher = more signal.
Experiment [17] in a line: JC-1 mitochondrial signal, unstimulated adipocytes – cell-based, JC-1 fluorescence, 3T3-L1 adipocytes, 24 h, 100 nL compound, profiling panel (AID 1168). Also: test concentration not given here. The following applies: JC-1 mitochondrial fluorescence, higher = more signal, called active from +8 up or from −8 down.
A short description of experiment [18]: JC-1 mitochondrial signal, unstimulated myeloma cells – cell-based, JC-1 fluorescence, RPMI8226, 24 h, 100 nL compound, profiling panel (AID 1169). Also: test concentration not given here. Particulars: JC-1 mitochondrial potential fluorescence, higher = more signal.
Experiment [19] can be described thus: JC-1 mitochondrial signal, unstimulated MM1S myeloma – cell-based, JC-1 fluorescence, 24 h, 100 nL compound, profiling panel (AID 1170). Also: test concentration not given here. Particulars: MM1S mitochondrial potential, higher = more signal.
Experiment [20] is described as follows: resazurin metabolic signal in A549 cells – cell-based, resazurin fluorescence, 24 h, PK04 Diversity Set, profiling panel (AID 1171). Also: test concentration not given here. Particulars: A549 viability, higher = more signal, called active from +8 up or from −8 down.

Structures are written as SMILES. Calls of active or inactive are those of the source.

Chain of NADPH oxidase 5 (Homo sapiens) (Q96PH1 whole entry, looked up): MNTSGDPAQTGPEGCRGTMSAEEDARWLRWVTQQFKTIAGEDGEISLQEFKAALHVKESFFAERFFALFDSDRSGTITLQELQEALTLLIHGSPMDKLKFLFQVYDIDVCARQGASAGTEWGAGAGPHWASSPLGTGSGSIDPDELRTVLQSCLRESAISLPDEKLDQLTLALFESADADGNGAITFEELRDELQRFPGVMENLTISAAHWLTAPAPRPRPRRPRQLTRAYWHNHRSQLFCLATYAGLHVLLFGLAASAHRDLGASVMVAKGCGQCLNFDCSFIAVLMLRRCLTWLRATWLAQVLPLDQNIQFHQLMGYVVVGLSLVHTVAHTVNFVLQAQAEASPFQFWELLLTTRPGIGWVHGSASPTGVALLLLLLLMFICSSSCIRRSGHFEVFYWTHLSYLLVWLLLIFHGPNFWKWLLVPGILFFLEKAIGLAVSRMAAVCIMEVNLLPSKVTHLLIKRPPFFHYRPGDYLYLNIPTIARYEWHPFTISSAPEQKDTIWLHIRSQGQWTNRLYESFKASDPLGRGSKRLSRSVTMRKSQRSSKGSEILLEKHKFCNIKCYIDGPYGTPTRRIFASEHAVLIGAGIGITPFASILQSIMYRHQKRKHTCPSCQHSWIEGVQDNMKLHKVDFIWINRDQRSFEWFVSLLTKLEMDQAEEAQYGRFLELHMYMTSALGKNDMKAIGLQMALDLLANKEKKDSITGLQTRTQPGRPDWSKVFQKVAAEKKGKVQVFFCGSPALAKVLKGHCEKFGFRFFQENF
Chain of NADPH oxidase 2 (Homo sapiens) (P04839 whole entry, looked up): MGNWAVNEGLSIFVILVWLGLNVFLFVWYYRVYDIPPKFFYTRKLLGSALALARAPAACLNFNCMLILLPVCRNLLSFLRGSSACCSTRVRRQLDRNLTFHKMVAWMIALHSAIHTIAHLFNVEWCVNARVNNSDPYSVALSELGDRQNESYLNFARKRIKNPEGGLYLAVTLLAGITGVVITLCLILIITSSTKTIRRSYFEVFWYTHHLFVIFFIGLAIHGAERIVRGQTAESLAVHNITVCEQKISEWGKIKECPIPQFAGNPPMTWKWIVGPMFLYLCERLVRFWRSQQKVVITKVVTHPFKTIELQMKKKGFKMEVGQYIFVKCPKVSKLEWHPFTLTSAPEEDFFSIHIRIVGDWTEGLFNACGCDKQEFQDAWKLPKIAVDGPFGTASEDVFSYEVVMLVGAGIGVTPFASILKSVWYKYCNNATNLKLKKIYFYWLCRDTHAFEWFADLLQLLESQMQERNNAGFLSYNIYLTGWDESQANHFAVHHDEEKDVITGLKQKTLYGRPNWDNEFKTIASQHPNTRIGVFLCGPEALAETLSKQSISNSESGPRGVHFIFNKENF
Chain of NADPH oxidase 4 (Homo sapiens) (Q9NPH5 whole entry, looked up): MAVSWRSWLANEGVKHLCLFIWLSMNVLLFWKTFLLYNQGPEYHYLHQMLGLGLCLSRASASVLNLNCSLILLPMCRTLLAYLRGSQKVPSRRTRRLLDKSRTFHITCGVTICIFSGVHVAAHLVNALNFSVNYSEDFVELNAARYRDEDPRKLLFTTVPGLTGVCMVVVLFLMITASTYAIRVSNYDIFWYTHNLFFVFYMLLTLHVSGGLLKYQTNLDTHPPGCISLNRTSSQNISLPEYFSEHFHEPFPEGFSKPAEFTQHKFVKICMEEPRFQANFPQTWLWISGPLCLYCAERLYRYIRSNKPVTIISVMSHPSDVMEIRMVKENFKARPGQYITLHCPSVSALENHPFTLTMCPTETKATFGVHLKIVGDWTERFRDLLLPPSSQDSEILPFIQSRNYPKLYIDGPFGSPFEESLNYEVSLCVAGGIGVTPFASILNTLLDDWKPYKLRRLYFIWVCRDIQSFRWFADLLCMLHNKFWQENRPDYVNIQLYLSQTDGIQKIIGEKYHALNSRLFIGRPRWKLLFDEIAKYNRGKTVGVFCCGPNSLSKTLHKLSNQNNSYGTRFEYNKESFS

As to `COCCOC(=O)N1C(=O)[C@@]2(c3cc(C#Cc4ccc(OC)cc4)ccc31)[C@H](c1ccc(O)cc1)N1[C@H](c3ccccc3)[C@H](c3ccccc3)OC(=O)[C@H]1[C@@H]2C(=O)N1CCc2cc(OC)c(OC)cc2C1`, the z-score in experiment [1] is 0.892 (inactive); in [3] it was 1.92 (inactive); in experiment [4] it was 1.19 (inactive); in experiment [5], 0.401 (inactive); in [6], 0.827 (inactive); in experiment [7], 0.035. The z-score in [8] was 0.478 (inactive); in experiment [9], 0.398 (inactive); in [10], 1.08; in experiment [11], -0.548; in experiment [12], 1.22; in [13] it was -0.486. Besides, the z-score in experiment [14] was -0.0636; in [15], -0.063; in experiment [16], 0.793; in experiment [17], 2.76 (inactive); in experiment [18] it was 0.188; in experiment [19] it was 0.108. Besides, in [20], the z-score was 0.776 (inactive). The compound further showed a composite z-score in experiment [2] of 0.134.
Consider `C=CCOC(=O)[C@H]1[C@@H]2C(=O)O[C@@H](c3ccccc3)[C@@H](c3ccccc3)N2[C@@H](c2ccc(OCCOC(=O)[C@H]3C[C@H]4C(=O)N[C@@H](CCCCNC(C)=O)C(=O)N4[C@H]3c3cccc(OCCO)c3)cc2)[C@]12C(=O)Nc1ccccc12`, for which the z-score in experiment [1] is -0.0842 (inactive); in [3], 3.6 (inactive); in [4], 1.52 (inactive); in experiment [5], 3.95 (inactive); in experiment [6], 1.01 (inactive); in experiment [7], -0.116. Further, the z-score in experiment [8] was 2.19 (inactive); in experiment [9] it was 1.93 (inactive); in [10] it was 0.8; in experiment [11] it was -0.112; in [12], 0.457; in experiment [13], -0.696. Also, the z-score in experiment [14] was -0.297; in [15], 0.728; in experiment [16], -0.235; in [17], 1.91 (inactive); in experiment [18] it was -0.0898; in experiment [19], -0.67. In addition, the z-score in experiment [20] was 0.319 (inactive). Moreover, in experiment [2], the composite z-score came to 0.179.
On to `C[C@H]1NC(=O)[C@@]23C(=O)N[C@@H](Cc4ccccc4)C2[C@H](C)[C@@]2(C)O[C@H]2C3/C=C/C/C=C\CNC(=O)[C@@H]2CCCN2C1=O` (stereo not given in full), for which the z-score in experiment [1] is -0.0438 (inactive); in [3], 0.306 (inactive); in experiment [4], 0.189 (inactive); in experiment [5], 0.159 (inactive); in experiment [6], 0.108 (inactive); in experiment [7], -0.199. The z-score is -0.0374 (inactive) in [8]; 1.41 (inactive) in experiment [9]; 0.41 in experiment [10]; -0.197 in experiment [11]; 0.286 in experiment [12]; -0.0389 in experiment [13]. For the same compound, the z-score was -1.6 in experiment [14]; 0.727 in experiment [15]; -0.0133 in experiment [16]; 0.0802 (inactive) in [17]; 0.263 in experiment [18]; -0.507 in experiment [19]. For the same compound, the z-score in [20] was 0.437 (inactive). For the same compound, the composite z-score in experiment [2] was -0.0046.
For the compound `COC(=O)[C@@]1(Cc2ccccc2)N=C(c2ccc(OCCCO)cc2)O[C@H]1c1ccccc1`, the z-score in [1] was 0.792 (inactive); in experiment [3] it was 23.4 (active); in experiment [4], 12.2 (active); in experiment [5] it was 0.737 (inactive); in experiment [6] it was 1.89 (inactive); in [7], -0.182. Besides, the z-score in experiment [8] was -5.76 (inactive); in [9], -0.904 (inactive); in experiment [10] it was -3; in experiment [11], -1.98; in experiment [12] it was 0.598; in [13], -1.69. Besides, the z-score is -3.6 in [14]; -3.94 in [15]; -2.02 in experiment [16]; 0.294 (inactive) in [17]; -1.1 in experiment [18]; -0.354 in experiment [19]. The z-score in experiment [20] was -2.02 (inactive). In addition, the composite z-score in [2] was determined as 0.236.
As for `[N-]=[N+]=NCc1ccccc1[C@@H]1OC(c2ccc(OCCCO)cc2)=N[C@]1(Cc1ccccc1)C(N)=O`, the z-score in [1] is -0.451 (inactive); in experiment [3], 21.9 (active); in experiment [4] it was 4.7 (inactive); in [5] it was 2.64 (inactive); in [6], 1.03 (inactive); in experiment [7], 0.929. Further, the z-score is -2.06 (inactive) in experiment [8]; 0.76 (inactive) in [9]; -2.22 in experiment [10]; 0.88 in [11]; 1.5 in experiment [12]; 0.493 in experiment [13]. Moreover, the z-score in [14] was -0.527; in experiment [15] it was -1.63; in [16], 1.49; in [17], -0.534 (inactive); in [18], -0.75; in [19], -1.1. Also, the z-score in [20] was 0.479 (inactive). Further, in [2], the composite z-score came to 0.0429.

These data come from PubChem BioAssay.
